The source of these data is PubChem BioAssay AID1347431 (National Center for Advancing Translational Sciences (NCATS), 2020).

Structures are written as SMILES. Out of some 1,200 compounds screened, fewer than 10 were called active. Calls follow the shape of the dose curve; as a rule, active = well fitted curve in the direction sought with a large enough effect; inconclusive = small, poorly fitted or top-dose-only effect, or another doubt; inactive = no such curve, though single readings can be large or run the other way. Not all results are given here.

The test can be described thus: Confirmatory qHTS assay for inhibitors of Activation Induced Cytidine Deaminase (AID): UDG signals. The conditions noted are these: UDG coupled enzyme activity counter-screen; series mostly up to 115 µM. The method, boiled down: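 Fluorescence at 560 nm excitation/665 nm emission reports UDG activity, read after NaOH quench of a 4 h room-temperature reaction of DJC20/DJC23 substrates with AID (1 uM, 4/3x) and UDG (2 U/mL, 4/3x); compounds at 7.32 nM - 114 uM final, preincubated 10 min.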
With `CCn1c(=O)c2cc(C(=O)NCCCN(C)Cc3ccccc3)sc2c2ccccc21`, the compound was classed as inactive. Take `COc1ccc(CCNC(=O)c2cc(Nc3cc(C)cc(C)c3)nc3ccccc23)cc1OC`: the compound was called inactive. For the compound `Cc1ccc(-c2nc3nc(C)cc(C)n3c2Nc2ccc3c(c2)OCCO3)cc1`, the outcome was inactive.

Turning to `Cc1ccc(C)c(N2CCN(C(=O)c3cc(S(=O)(=O)N4CCCCC4)cn3C)CC2)c1`, the compound was called inactive. Regarding `Cc1cc(C)c(NC(=O)CCCn2c(C)c3cnn(-c4ccccc4)c(=O)c3c2C)c(C)c1`, the call was inactive.

Consider `CCOC(=O)c1ccc(-n2c(N)c(C(=O)OC)c3nc4ccccc4nc32)cc1`, for which the compound was classed as inactive. For `Cc1ccc(C(=O)c2cn(Cc3ccccc3)c3ccccc3c2=O)cc1`, the compound was called inactive.

With `COc1cccc(-c2nc3cc(NC(=O)c4ccc(C)c([N+](=O)[O-])c4)ccc3o2)c1`, the compound was called inactive.

As for `Cc1ccc2c(c1)-c1c(cnn1CC(=O)N1CCN(c3cccc(C(F)(F)F)c3)CC1)CO2`, the compound was classed as inactive. Consider `O=C(CC1N=C2c3ccccc3N=C(SCc3ccccc3F)N2C1=O)NCc1ccc2c(c1)OCO2` (centres undefined), for which the compound was classed as inactive. In the case of `Cc1nn(C(=O)c2ccccc2)c(C)c1Sc1ccc(Cl)cc1`, the compound was called inactive.

As to `Cc1ccc(C)c(NC(=O)CSc2nccn2-c2cccc(C)c2C)c1`, the result was inactive.

For `O=C(c1cccc(Cl)c1)N(Cc1ccco1)Cc1ccccc1Cl`, the call was inactive.

With `Cc1cccc(-c2nnc(SCC(=O)N3CCCc4ccccc43)o2)c1`, the compound was classed as inactive. Then `CCc1ccccc1NC(=O)[C@H](Cc1ccccc1)N1Cc2ccccc2C1=O`, with “inactive”. `COc1ccc(Cn2cc(C(=O)c3ccc(OC)cc3)c(=O)c3cc4c(cc32)OCCO4)cc1`: the result was inactive. For the compound `Cc1cc(C)c2c(CC(=O)N(Cc3ccc(Cl)cc3)Cc3ccco3)coc2c1`, the outcome was inactive. `Cc1ccc(N(Cc2cccs2)C(=O)c2ccccc2)cc1`: the outcome was inactive.

With `COc1ccc(Nc2cc(C)c3cc(NC(=O)COc4cccc(C)c4)ccc3n2)cc1`, the outcome was inactive.

Take `CCN(C(=O)c1cc2cc3ccc(OC)cc3nc2o1)c1cccc(C)c1`: the result was inactive. With `COc1ccc(-c2cn3c(n2)sc2cc(C(=O)NCCCN4CCCCC4)ccc23)cc1`, the outcome was inactive.

In the case of `COc1ccc(CCNC(=O)CS(=O)Cc2nc(-c3ccc(C)cc3)oc2C)c(OC)c1` (centres undefined), the outcome was inactive. The result for `COc1ccc(Cl)cc1NC(=O)CSc1nc(=O)n(Cc2ccco2)c2c1CCC2` reads “inactive”; that for `COc1ccc(C(=O)c2cn(Cc3ccccc3F)c3cc4c(cc3c2=O)OCCO4)cc1OC`, “inactive”.
